# In PubChem BioAssay (Tox21):
# Several values for one entry are separate records, joined by “and”; a condition that tells them apart may be missing. Equal values may be shown once. Inconclusive results are not listed. Unmarked numbers belong to inactive results. Activity calls are given as the source filed them. The call rests on the fitted dose curve; in most records, active means well fitted inhibition curve with a large enough effect in the repeat runs; inconclusive means weak or mixed curves; inactive means no such curve, though single readings can be large or run the other way.
# Target: Cytochrome P450 2C19 (Homo sapiens) (UniProt P33261)
# Sequence (P33261 whole entry, looked up): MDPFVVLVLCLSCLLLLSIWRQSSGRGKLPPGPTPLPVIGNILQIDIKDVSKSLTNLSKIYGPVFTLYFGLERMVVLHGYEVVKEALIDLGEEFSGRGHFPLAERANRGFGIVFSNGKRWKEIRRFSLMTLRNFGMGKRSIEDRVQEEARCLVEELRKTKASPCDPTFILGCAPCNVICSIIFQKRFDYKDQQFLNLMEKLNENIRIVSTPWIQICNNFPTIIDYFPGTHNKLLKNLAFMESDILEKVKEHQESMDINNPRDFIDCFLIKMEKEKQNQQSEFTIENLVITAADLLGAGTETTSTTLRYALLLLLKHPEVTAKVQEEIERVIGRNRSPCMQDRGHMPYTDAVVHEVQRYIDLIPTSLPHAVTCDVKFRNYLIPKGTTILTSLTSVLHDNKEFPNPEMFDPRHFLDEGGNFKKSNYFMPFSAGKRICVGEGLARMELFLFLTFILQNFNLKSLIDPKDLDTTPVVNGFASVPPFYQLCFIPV
# Experiment: Cytochrome P450 Family 2 Subfamily C Member 19 (CYP2C19) small molecule antagonists: luciferase reporter qHTS assay (AID 1671197); further: nearly all actives have a fitted effect of over 65% in size
# Details: P450-Glo CYP2C19 enzyme, luciferin luminescence, 1 h; series mostly up to 115 µM; activity change, negative = inhibition: at the top concentration
# From the text: National Center for Advancing Translational Sciences [NCATS]
# U.S. Environmental Protection Agency [EPA]
# National Institutes of Environmental Health Sciences [NIEHS]
# National Toxicology Program [NTP]
# U.S. Food and Drug Administration [FDA]
# Cytochrome P450 (CYP) enzymes are membrane-bound hemeproteins that play a key role in metabolism of drugs and xenobiotics. Evaluation of the effect of chemicals on CYP isozymes is useful to minimize the adverse drug reactions and toxicities in drug development process. Tox21 chemicals were tested for their effect on CYP enzyme activities by using P450-Glo (TM) screening systems (Promega Corporation, Madison, WI). These systems provide a luminescent method containing proluciferin substrates and are converted to luciferin products by CYP isozymes. The luciferin products formed are detected with a luciferin detection reagent, and the amount of light produced is proportional to CYP activity. P450-Glo (TM) CYP2C19 screening system (Catalog. No. V9880) was used to detect the compounds that interfere in CYP2C19 activity. The positive control compound used for CYP2C19 assay is ketoconazole (Sigma-Aldrich, St. Louis, MO).
# Tox21 Assay Protocol Summary:
# Two ul of enzyme-substrate mix was dispensed into medium binding white/solid 1536-well plates (Greiner Bio-One North America Inc., Monroe, NC) using a BioRaptr Flying Reagent Dispenser (FRD, Beckman Coulter, Brea, CA). Compounds dissolved in DMSO and positive control (ketoconazole) were transferred to the assay plates at 23 nl using a Pintool station (Wako, San Diego, CA). The assay plates were incubated at room temperature for 10 min. Then 2 ul of NADPH regeneration solution was added to each well of the assay plates using an FRD and incubated at 37C for 1 h. The reaction was stopped by adding 4 ul of detection reagent using an FRD and after 20 min incubation at room temperature the luminescence signal was measured using a ViewLux plate reader (Perkin Elmer, Shelton, CT). Data were expressed as relative luminescence units.
# On the % scale 0 is the no-effect control and ±100 the full control effect; potency means the concentration at half of the fitted maximal effect.
Compound,Potency,"activity change, negative = inhibition"
NC(=O)Nc1ccc(Cl)cc1,79.3 µM (active),–
CCCCC(CC)CNCC(CC)CCCC (stereo not given),35.3 µM (active),–
C[N+](C)(C)CCOC(N)=O,–,15.1% [at 52.9 µM]
CCCOCCOCCO,–,-5.03%
O=C(Nc1ccc([N+](=O)[O-])cc1)Nc1ccc([N+](=O)[O-])cc1,–,-7.96% [at 52.9 µM]
CC(C)(O)c1ccccc1CC[C@@H](SCC1(CC(=O)O)CC1)c1cccc(/C=C/c2ccc3ccc(Cl)cc3n2)c1,–,0.574% [at 52.9 µM]
OCC1CC=CCC1 (stereo not given),–,-6.86%
CCCCCCCCSCCO,20 µM (active),–
CC(=O)N(c1onc(C)c1C)S(=O)(=O)c1ccc(N)cc1,–,-1.73% [at 52.9 µM]
C[N+]1(C)CCC(=C(c2ccccc2)c2ccccc2)CC1,–,-5.45% [at 52.9 µM]
Nc1nccs1,–,5.04%
CC1=C(/C=C/C(C)=C\C=C\C(C)=C\C(=O)O)C(C)(C)CCC1,35.6 µM (active),–
CO/N=C1\CN(c2nc3c(cc2F)c(=O)c(C(=O)O)cn3C2CC2)CC1CN (stereo not given),–,50% [at 52.9 µM]
N#C/C(=C1/SC[C@@H](c2ccc(Cl)cc2Cl)S1)n1ccnc1,0.389 µM (active),–
CC(C)c1nnc2ccc(-c3ocnc3-c3cc(F)ccc3F)cn12,56.4 µM (active),–
CC(C)C(=O)O,–,24.1%
Cc1nccn1-c1ccc(Sc2cccc(C3(C(N)=O)CCOCC3)c2)cc1,20 µM (active),–
CC1=CC(O)CC(C)(C)C1 (stereo not given),–,-8.03%
O=[N+]([O-])c1cccc(S(=O)(=O)NCCNS(=O)(=O)c2cccc([N+](=O)[O-])c2)c1,3.09 µM (active),–
Brc1cc(-c2ccc(Br)c(Br)c2Br)cc(Br)c1Br,39.3 µM (active),–

Compound,Potency,"activity change, negative = inhibition"
O=C(CS)OCCOC(=O)CS,–,-20.8%
O=C(O)c1ccccc1NCCc1ccccc1,–,5.43% [at 52.9 µM]
Cc1cc(O)c(C(C)C)cc1Cl,35.6 µM (active) and 24.5 µM (active),–
CN(C)CCOC1=Cc2ccccc2Sc2ccc(Cl)cc21,–,-17.1% [at 52.9 µM]
C[Si](NC1CCCCC1)(NC1CCCCC1)NC1CCCCC1,–,-14.3%
Oc1cc(O)c(Cl)cc1Cl,–,9%
O=C(CCCCCCCCC#CI)Oc1ccccc1,–,17.6% [at 52.9 µM]
CC(=O)Oc1ccc(C(=C2CCCCC2)c2ccc(OC(C)=O)cc2)cc1,9.77 µM (active),–
CCOC(=O)c1ccccc1C,–,5.65%
CCCCCCCCCOC(C)=O,–,31.8%
CC1=NN(c2ccc(C(=O)O)cc2)C(=O)C1,20 µM (active),–
CC(C)=CC=O,–,-7.58%
CCOC(=N)CC(=O)OCC,–,-21%
CCC(=O)OC/C=C/c1ccccc1,35.6 µM (active) and 71 µM (active),–
CCCCCCOC(=O)CCCCCCCC(=O)OCCCCCC,–,13.3%
CCCCCCCCCCCC[N+](C)(C)CCCS(=O)(=O)[O-],–,-4.13%
CCn1cc(C(=O)O)c(=O)c2cc(F)c(N3CCNCC3)nc21,–,2.53% [at 52.9 µM]
C=CCCCCCCCCCCCCCCCC,–,5.26% [at 10.5 µM]
Cc1ccc(S(=O)(=O)NC2CCCCC2)cc1,6.28 µM (active),–
CCc1c2c(nc3ccc(OC(=O)N4CCC(N5CCCCC5)CC4)cc13)-c1cc3c(c(=O)n1C2)COC(=O)[C@]3(O)CC,–,0.803% [at 52.9 µM]
